# Source: PubChem
# Vif-A3G inh: Vif-A3G binding inhibition. Q9HC16. 0.076% of 410,000 active. Potency, µM (doses to about 46.1 µM), inactives show at the top dose activity, negative = active, actives largely listed as inhibitors. AID 602310. HeLa A3G-eYFP + Vif (tagged APOBEC3G with the HIV-1 protein that degrades it), YFP fluorescence, overnight; note: % is set by controls: 0 for no effect and ±100 for the full control effect; nearly all actives have a fitted effect of over 60% in size
# Target sequence (Q9HC16 whole entry, looked up): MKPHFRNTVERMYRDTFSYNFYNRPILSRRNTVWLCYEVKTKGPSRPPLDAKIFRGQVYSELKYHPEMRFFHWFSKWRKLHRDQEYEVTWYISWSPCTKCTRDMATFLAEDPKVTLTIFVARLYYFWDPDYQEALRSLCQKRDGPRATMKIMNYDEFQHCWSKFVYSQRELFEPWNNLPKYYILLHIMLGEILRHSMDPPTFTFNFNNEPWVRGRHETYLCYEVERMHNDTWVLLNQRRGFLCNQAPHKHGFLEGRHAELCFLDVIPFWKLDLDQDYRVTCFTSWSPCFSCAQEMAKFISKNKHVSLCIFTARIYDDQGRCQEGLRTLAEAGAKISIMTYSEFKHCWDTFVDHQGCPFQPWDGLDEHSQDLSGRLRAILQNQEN
#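 Read-out is eYFP fluorescence (Ex 488/Em 500-530) from Vif-expressing HeLa A3G-eYFP cells; more signal means A3G escaped Vif-mediated degradation. Cells plated overnight, compound pinned in, incubated overnight at 37 deg C.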
# Vif-APOBEC3F blk: inhibitors of Vif-A3F interaction; HeLa A3F-eYFP + Vif (tagged APOBEC3F with the HIV-1 protein that degrades it), YFP fluorescence increase; Potency, µM (doses to about 46.1 µM), inactives show at the highest dose activity, negative = active; 0.2% of 390,000 active; note: % of control where 0% means no effect; nearly all actives have a fitted effect of over 65% in size
#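 HeLa cells stably expressing A3F-eYFP plus Vif, plated and incubated overnight at 37 deg C, then exposed to compounds overnight at 37 deg C. Blocked degradation read as raised yellow fluorescence (Ex 488/Em 500-530).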
# Epigenetic reg: derepresses silenced GFP reporter in murine cells; Potency, µM (highest dose often 53.9 µM), inactives show top-dose GFP activation, actives largely listed as activators; murine LDR cells, GFP reporter derepression, 30 h; 0.2% of 280,000 active; note: % of control where 0% means no effect; nearly all actives have a fitted effect of over 60% in size
#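 Reporter derepression read as number of fluorescent GFP-positive objects, 20-120 um in size, counted by laser-scanning cytometer. Mouse LDR line with an epigenetically silenced CMV-GFP locus; compound incubation 30 h, 37 C.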
# * hit, by the source's call; ? = inconclusive; · = not tested or not shown; [ ] = another dose, or the depositor's remark. In the library only some 0.34% were active in any assay of this set; here they are far more common. Calls come from the whole dose curve; as a rule, active = well fitted curve in the direction sought with a large enough effect; inconclusive = small, poorly fitted or top-dose-only effect, or another doubt; inactive = no such curve, though single readings can be large; an effect the other way counts as inactive or inconclusive. Potency is the fitted concentration of half-maximal effect.
SMILES,Vif-A3G inh,Vif-APOBEC3F blk,Epigenetic reg
O=C(Nc1nc(-c2ccccn2)cs1)C1CCCC1,-2%,7.1µM*,0%
CCCCC(=O)NC(c1ccc(Cl)cc1)c1ccc2cccnc2c1O (stereo not given),-11%,-1%,·
Cc1cc(SCC#N)nc2ccccc12,2%,18%,1%
CC(=O)c1cccc(NC(=O)/C=C/c2ccc([N+](=O)[O-])s2)c1,?,?,4µM*
CCCOc1cc(N)ccc1C(=O)OCCN(CC)CC,2%,5%,1%[16.9 µM]
CN1/C(=C\C=C2/SC(=S)N(CC(=O)O)C2=O)C(C)(C)c2ccccc21,-5%,?,1%
O=C(NCc1ccco1)c1cccn2c(=O)c3cc4ccccc4cc3nc12,·,·,16µM*
CCOC(=O)/C=c1\s/c(=C\c2ccc(C)cc2)c(=O)n1CC(=O)NCc1ccco1,-6%,-5%,?
Brc1ccc2c(ccc[n+]2CCc2ccccc2)c1,2%,·,·
N#Cc1c(N)n(CCNC(=O)c2ccc(Cl)cc2)c2nc3ccccc3nc12,-29%,-20%,11%
Cc1ccc(N2CC(NC(=O)c3ccc(S(=O)(=O)N4CCCC4)cc3)CC2=O)cc1C (stereo not given),3%,9%,8%
O=C(N/N=C/C=C/c1ccccc1[N+](=O)[O-])c1cccs1,-8%,0%,1%
N#CC1=C(N)Oc2cc(N)ccc2C1c1ccc(F)cc1F (stereo not given),13µM*,22µM*,·
Cc1ccc(/C=N/NC(=O)c2cc(C)oc2C)cc1,7.9µM*,14%,3%
O=[N+]([O-])c1ccc(C=CC=Cc2ccccc2)cc1,-7%,-13%,·
O=S(=O)(Nc1nc2ccccc2nc1N1CCN(c2ccccc2)CC1)c1ccc(F)cc1,?,22µM*,-7%
Cc1cn2c(N)c(C=C3C=C(Cl)C(=O)C(Cl)=C3)c(=O)nc2s1,-11%,10µM*,2%
CCc1ccc(C(=O)c2cn(CC(=O)Nc3cc(F)ccc3F)c3nc(C)ccc3c2=O)cc1,?,-7%,20µM*
COc1cc(/C=C2\SC(=S)N(NC(=O)c3ccncc3)C2=O)ccc1O,-9%,-11%,-1%
CCOc1ccc2nc(N3C(=O)/C(=C/c4ccc(Cl)cc4)NC3=S)sc2c1,-3%,5µM*,1%
COc1ccccc1Oc1nc2c(C)cccn2c(=O)c1/C=C(\C#N)c1nc2ccccc2[nH]1,-22%,3%,13µM*
C/C(=N\NC(=O)c1ccccc1F)c1ccc2c(c1)Nc1ccccc1S2,-23%,?,11µM*
COc1ccc(S(=O)(=O)NCCc2csc3nc(-c4ccc(Cl)cc4)nn23)cc1C,8%,1%,1%
CC1(C)CC(=Cc2ccccc2[N+](=O)[O-])C(=O)c2ccccc21,1%,-12%,·
O=S(=O)(Nc1nc2ccccc2nc1OCC(F)(F)F)c1cccs1,-5%,25µM*,1%
SMILES,Vif-A3G inh,Vif-APOBEC3F blk,Epigenetic reg
CCC(C)NC(=O)CSc1nc2n[nH]c(C)c2c(=N)n1-c1cc(Cl)ccc1C (stereo not given),-1%,1%,-1%
O=C(CN1CCCCC1)c1c[nH]c2ccccc12,-10%,2%,·
C(=C\c1ccnc2ccccc12)/c1ccnc2ccccc12,-3%,·,·
CCCC(=O)NC(c1ccccc1OC)c1ccc2cccnc2c1O (stereo not given),-18%,?,7.1µM*
O=C(c1ccccc1)c1c2c(cc3sc4ccccc4[n+]13)-c1cccc3cccc-2c13,6.3µM*,?,11µM*
CCc1cccc(-n2c(=O)c3cccnc3n2CC(=O)Nc2ccc(F)c(C)c2)c1,-3%,3%,1%
CC(C)CSC1=NSC2=NC(=O)/C(=C\c3coc4ccccc4c3=O)C(=N)N12,?,22µM*,-1%
N#Cc1c(NC(=S)NC(=O)c2ccccc2)sc2c1CCCC2,-2%,2%,0%
CN=CC1=C(O)c2ccccc2C1=O,-7%,-7%,3%
CCCCCN1CC(=O)N2Cc3[nH]c4ccccc4c3C[C@H]2C1=O,1%,-7%,·
CC1=C(C(=O)Nc2cc(Cl)ccc2C)C2(CCCCC2)OC1=O,·,·,0%
Cc1csc(NCC(=O)c2c(C)[nH]c3ccccc23)n1,-12%,·,·
N#C/C(=C\c1ccc(N2CCOCC2)c([N+](=O)[O-])c1)c1nc2ccccc2[nH]1,0%,9%,-3%
